Assay [1] concerns the target Calcium and integrin-binding protein 1 (Homo sapiens) (UniProt Q99828). Put plainly: Primary qHTS for Identification of Calcium Integrin Binding Protein 1 (CIB1) Competitor (AID 1508620). Further: potency means the concentration at half of the fitted maximal effect. A digest of the protocol:
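CIB1-GST (1 uM final) and compound incubated 15 min at room temperature before adding FITC-alphaIIb peptide tracer (100 nM final). Competition for binding read by fluorescence polarization (ex 480, em 540) after another 15 min at room temperature.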

Assay [2] is described as follows: Counterscreen qHTS for small molecule stabilizers of the endoplasmic reticulum resident proteome: GLuc-NoTag assay (AID 1508627).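 Further: SH-SY5Y cells given compound then 100 nM thapsigargin to empty ER calcium; series mostly up to about 76 µM; 0% = thapsigargin alone and -100% = DMSO vehicle control.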 In short, it runs like this: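 Luminescence of Gaussia luciferase secreted into the medium (coelenterazine, 0.07x final, unlysed cells) was the read-out. Human SH-SY5Y neuroblastoma cells constitutively secreting untagged GLuc received compound for 19 h, then 100 nM thapsigargin for 4 h.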

Assay [3] can be described thus: Cell Viability qHTS for small molecule stabilizers of the endoplasmic reticulum resident proteome (AID 1508629).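 Further: human SH-SY5Y neuroblastoma cells carrying the GLuc-SERCaMP reporter; compound exposure about 46 h in total before the viability read; on the % scale 0 is the no-effect control and ±100 the full control effect.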 Conditions: cell viability counter-screen, 100 nM thapsigargin for final 4 h. Background: Quantitative high-throughput screening tests each substance at several concentrations.
For assay [4], the target named is Cytochrome P450 2D6 (Homo sapiens) (UniProt P10635). Put plainly: Cytochrome P450 family 2 subfamily D member 6 (CYP2D6) small molecule antagonists: luciferase biochemical (cell-free) qHTS assay (AID 1645840; active means well fitted curve in the direction sought with a large enough effect in the repeat runs; an effect the other way counts as inactive or inconclusive; further: nearly all actives have a fitted effect of over 55% in size; further: potency means the concentration at half of the fitted maximal effect). A digest of the protocol: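 P450-Glo luminescent screen: recombinant CYP2D6 enzyme–proluciferin substrate mix preincubated with compound 10 min at room temperature, then NADPH regeneration added for 1 h at room temperature. Detection reagent added for 20 min; luciferin light read as relative luminescence units.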

Assay [5] concerns the target Cytochrome P450 2C9 (Homo sapiens) (UniProt P11712). Put plainly: Cytochrome P450 family 2 subfamily C member 9 (CYP2C9) small molecule antagonists: luciferase biochemical (cell-free) qHTS assay (AID 1645842; active means well fitted curve in the direction sought with a large enough effect in the repeat runs; an effect the other way counts as inactive or inconclusive; further: nearly all actives have a fitted effect of over 55% in size; further: potency means the concentration at half of the fitted maximal effect). A digest of the protocol: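 Luminescence, after 20 min with luciferin detection reagent, reflected CYP2C9 turnover during a 1 h NADPH-driven reaction at 37C. Enzyme-substrate mix contained 0.4% bovine serum albumin and was preincubated with compound 10 min at room temperature.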

Assay [6] in a line: Confirmatory qHTS for small molecule stabilizers of the endoplasmic reticulum resident proteome: Secreted ER Calcium Modulated Protein (SERCaMP) assay (AID 1508628). Further: nearly all actives have a fitted effect of over 40% in size. Further: potency means the concentration at half of the fitted maximal effect. In short, it runs like this:
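We seeded SH-SY5Y-GLuc-SERCaMP cells, added compounds (three concentrations in the primary run, eleven up to 76.6 uM in confirmation), incubated 16 h, depleted ER calcium with thapsigargin, and read luciferase 4 h later.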

The nature of assay [7]: A High-Content qHTS Against Drug Library for the Identification of Small Molecules that Inhibit DYT1 Early Onset Primary Dystonia-Associated Cell Pathology (AID 1645839; calls by dose curve; further: potency means the concentration at half of the fitted maximal effect). In short, it runs like this: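 In this high-content image screen, delE TorsinA mislocalization in inducible Flp-In 293 cells is scored as %pathology, with cell count serving as the counterscreen. Compound exposure lasts 48 h under tetracycline induction in reduced-serum medium.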

The target of assay [8] is Calcium and integrin-binding protein 1 (Homo sapiens) (UniProt Q99828). Put plainly: Validation qHTS for Identification of Calcium Integrin Binding protein 1 (CIB1) Competitor (AID 1508618). Further: on the % scale 0 is the no-effect control and ±100 the full control effect. A digest of the protocol: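 CIB1-GST (1 uM final) in 5 mM HEPES pH 7.4, 125 mM NaCl, 5 mM CaCl2, 0.01% Tween20 was preincubated 15 min at room temperature with compound (up to 114 uM), then FITC-alphaIIb peptide (100 nM) added for 15 min; fluorescence polarization read.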

Assay [9] in a line: Primary qHTS for small molecule stabilizers of the endoplasmic reticulum resident proteome: Secreted ER Calcium Modulated Protein (SERCaMP) assay (AID 1508630). Further: on the % scale 0 is the no-effect control and ±100 the full control effect. In short, it runs like this:
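GLuc-SERCaMP-expressing SH-SY5Y cells, pretreated 16 h with compound, are challenged with thapsigargin to empty ER calcium stores; after 4 h, coelenterazine is added directly to the medium and luminescence is imaged.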

Where “and” joins values, the source holds several entries; their conditions need not be identical. Equal values may be shown once. Records with an inconclusive call do not appear. Unmarked numbers belong to inactive results. Calls of active or inactive are those of the source. Unless noted, the call rests on the fitted dose curve; in most records, active means well fitted curve in the direction sought with a large enough effect; inconclusive means small, poorly fitted or top-dose-only effect, or another doubt; inactive means no such curve, though single readings can be large; an effect the other way counts as inactive or inconclusive.

In PubChem BioAssay (NCATS) one finds Potency, max response and outcome data, which are given here for 29 compounds.

Sequence of Calcium and integrin-binding protein 1 (Homo sapiens) (Q99828 whole entry, looked up): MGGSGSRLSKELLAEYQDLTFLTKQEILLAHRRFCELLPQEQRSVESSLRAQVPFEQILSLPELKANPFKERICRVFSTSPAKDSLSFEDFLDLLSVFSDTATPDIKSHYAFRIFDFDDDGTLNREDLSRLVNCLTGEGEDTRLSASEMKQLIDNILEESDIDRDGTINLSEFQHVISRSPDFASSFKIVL
Sequence of Cytochrome P450 2D6 (Homo sapiens) (P10635 whole entry, looked up): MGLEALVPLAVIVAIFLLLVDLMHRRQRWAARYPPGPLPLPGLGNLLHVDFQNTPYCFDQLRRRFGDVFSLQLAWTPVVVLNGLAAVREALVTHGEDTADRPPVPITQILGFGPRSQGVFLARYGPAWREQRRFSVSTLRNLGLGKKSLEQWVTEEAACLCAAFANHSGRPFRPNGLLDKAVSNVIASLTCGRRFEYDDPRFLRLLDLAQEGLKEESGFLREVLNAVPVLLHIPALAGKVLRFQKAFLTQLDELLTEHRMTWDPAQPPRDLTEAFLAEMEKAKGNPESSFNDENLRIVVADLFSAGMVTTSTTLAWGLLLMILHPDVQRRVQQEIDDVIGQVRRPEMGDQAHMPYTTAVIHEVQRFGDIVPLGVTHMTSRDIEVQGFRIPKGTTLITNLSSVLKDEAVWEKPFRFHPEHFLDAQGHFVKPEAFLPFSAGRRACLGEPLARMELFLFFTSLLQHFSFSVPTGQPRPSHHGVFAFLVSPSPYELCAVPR
Sequence of Cytochrome P450 2C9 (Homo sapiens) (P11712 whole entry, looked up): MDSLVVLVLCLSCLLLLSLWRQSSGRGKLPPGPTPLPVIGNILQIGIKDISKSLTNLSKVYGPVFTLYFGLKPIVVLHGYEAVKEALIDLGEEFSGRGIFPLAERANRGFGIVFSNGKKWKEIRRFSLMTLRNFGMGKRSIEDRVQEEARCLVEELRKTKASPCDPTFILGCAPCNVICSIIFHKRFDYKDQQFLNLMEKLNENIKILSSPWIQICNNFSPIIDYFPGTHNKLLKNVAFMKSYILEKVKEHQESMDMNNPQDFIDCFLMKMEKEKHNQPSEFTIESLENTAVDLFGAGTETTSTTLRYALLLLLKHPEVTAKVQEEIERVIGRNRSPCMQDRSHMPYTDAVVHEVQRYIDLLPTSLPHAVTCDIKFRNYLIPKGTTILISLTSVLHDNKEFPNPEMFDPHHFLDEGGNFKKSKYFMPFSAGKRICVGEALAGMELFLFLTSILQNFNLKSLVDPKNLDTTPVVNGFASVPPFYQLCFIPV

In the case of `CCOC(=O)c1ccc(O)c(O)c1`, the Potency entry in [1], in assay [2], in assay [4] and in assay [5] was “inactive” each time. Also, the max response in assay [3] is 4.88%.
As for `Fc1ccc(C(c2ccc(F)cc2)N2CCNCC2)cc1`, the Potency entry in assay [1], in assay [2], in assay [6], in assay [7] and in assay [5] was “inactive” throughout. Also, the Potency in [4] was 7.76 µM (active).
Take `CN1CCC(Nc2ncc3ncnc(Nc4ccc(F)c(Cl)c4)c3n2)CC1`: the Potency result in [1], in assay [2], in [6] and in assay [5] was “inactive” each time. For the same compound, in [4], the Potency was 15.5 µM (active).
For the compound `O=C(NO)c1ccccc1`, the Potency entry in assay [1], in [2], in assay [6], in assay [7], in assay [4] and in [5] was “inactive” throughout. Besides, the max response in assay [3] was 2.69%.
As for `CC(C)OC(=O)c1cc2c(OCC(O)CNC(C)(C)C)cccc2[nH]1` (stereo unspecified), the Potency entry in [1], in assay [2], in assay [7] and in assay [5] was “inactive” throughout. Besides, the max response in assay [3] was -12.8%. The Potency in assay [4] was 11 µM (active).
On to `O=[N+]([O-])c1ccc(-c2nc(-c3ccc(F)cc3)c(-c3ccncc3)[nH]2)cc1`, for which the outcome in assay [8] was inactive. Besides, the Potency result in assay [1] is “inactive”.
`COC(=O)C1=CO[C@@H](O)[C@@H]2C(CO)=CC[C@H]12`: the result in assay [8] was inactive. Further, the Potency entry in assay [1] is “inactive”.
For the compound `CC(CC1c2ccccc2CCc2ccccc21)CN(C)C` (stereo unspecified), the Potency result in [1], in [2] and in assay [5] was “inactive” in each case. Also, the Potency in [4] is 0.246 µM (active).
In the case of `Cc1nc2n(c(=O)c1CCN1CCC(C(=O)c3ccc(F)cc3)CC1)CCS2`, the Potency result in [1], in [2], in assay [6], in [7] and in assay [5] was “inactive” throughout. Further, the max response in assay [3] is -14.5%. In addition, in [4], the Potency was 0.275 µM (active).
On to `O=C(O)Cn1cnnn1`, for which the Potency entry in assay [1], in assay [2], in assay [6], in [7], in [4] and in [5] was “inactive” in each case.
As to `CC(C)(C)c1ccc(O)c(O)c1`, the Potency result in assay [1] and in assay [2] was “inactive” each time. For the same compound, the Potency in [7] is 31.6 µM (active).
Take `CN(C)CCOC(c1ccccc1)c1ccc(Br)cc1` (stereo unspecified): the Potency entry in assay [1], in assay [2] and in assay [5] was “inactive” in each case. Moreover, the Potency in assay [4] is 0.275 µM (active).
Take `CCN(CC)CCNC(=O)c1ccc(NS(C)(=O)=O)cc1`: the result in assay [8] was inactive. Besides, the Potency entry in assay [9] was “inactive”.
With `Cc1nn(-c2ccccc2)c(C)c1/C=N/N1CCN(Cc2ccccc2)CC1`, in assay [8], the result was inactive. Moreover, in assay [1], the Potency result was “inactive”.
For the compound `O=C1CC(c2ccc(Cl)cc2)CC(=O)N1`, the Potency entry in [1], in [2], in assay [6], in [7], in assay [4] and in [5] was “inactive” in each case. Further, the max response in assay [3] is 1.98%.
As to `CCCC(=O)Nc1ccc(O)c(C(C)=O)c1`, the Potency entry in assay [1], in assay [6], in [7], in [4] and in [5] was “inactive” throughout. In assay [3], the max response was 11.5%.
Regarding `C[C@H]1C[C@H](O)c2ccsc2S1(=O)=O`, the Potency result in assay [1], in [2], in assay [6], in assay [7], in [4] and in assay [5] was “inactive” in each case.
As to `CC(C)C[C@@H]1[C@H](c2ccccc2)OC(=O)N1CCCN1CCCCCC1`, the Potency result in assay [1], in assay [2] and in assay [5] was “inactive” each time. In addition, the figures for the Potency in [6] and in [4] were 31.6 µM (active) and 0.776 µM (active), respectively. For the same compound, the max response in assay [3] is -0.48%.
On to `C[N+](C)(C)CCO`, for which the outcome in [8] was inactive. In addition, the Potency entry in [9] is “inactive”.
`COc1cccc2c1[C@@H]1CN(CCCCn3c(=O)[nH]c4c(sc5ncc(-c6ccccc6)nc54)c3=O)C[C@@H]1CO2`: the outcome in assay [8] was inactive. The Potency entry in assay [6] is “inactive”.
`COc1ccccc1N1CCN(CCN2C(=O)CC3(CCCC3)CC2=O)CC1`: the outcome in assay [8] was inactive. Also, the Potency result in [1] and in [9] was “inactive” in each case.
On to `Cc1onc(-c2ccccc2)c1C(=O)Cl`, for which the Potency result in assay [1], in [2], in assay [6], in [7], in [4] and in assay [5] was “inactive” throughout.
As for `CCOc1ncc(F)c(=O)[nH]1`, the Potency entry in assay [1], in [2], in assay [6], in [7], in assay [4] and in assay [5] was “inactive” in each case.
On to `CC(C)(c1ccc(O)cc1)c1ccc(O)cc1`, for which the Potency entry in assay [1] and in assay [2] was “inactive” in each case. The Potency was 89.1 µM (active) and 44.7 µM (active) and 50.1 µM (active) in assay [6]; 31.6 µM (active) in assay [7]; 43.9 µM (active) in [4]; 27.2 µM (active) in assay [5].
Turning to `CC(C)N(CCC(=O)c1ccc2ccccc2c1)Cc1ccccc1`, in assay [8], the result was inactive. Further, the Potency in assay [1] is 28.2 µM (active). Also, the Potency entry in [9] is “inactive”.
Regarding `COC(=O)c1c(Cl)c(Cl)c(C(=O)OC)c(Cl)c1Cl`, the Potency entry in assay [1], in [2], in assay [6], in [7], in assay [4] and in assay [5] was “inactive” in each case. Also, in assay [3], the max response was 10.1%.
As for `NC(N)=NCCCCN=C(N)N`, the result in assay [8] was inactive. Besides, the Potency entry in assay [9] was “inactive”.
In the case of `Brc1ccc([C@H]2CN3CCSC3=N2)cc1`, the result in [8] was inactive. In addition, the Potency result in assay [1] and in assay [9] was “inactive” in each case.
In the case of `O=C1NC(c2cccc([N+](=O)[O-])c2)=CCN1c1ccccc1O`, the Potency result in assay [1], in [2] and in assay [9] was “inactive” each time. The Potency in [6] is 3.16 µM (active). Also, in assay [3], the max response was 23.5% and 15.8%.
